Compound activity (PubChem BioAssay)
Pf Dd2 growth – blocks in vitro growth of P. falciparum Dd2; Potency, µM (top dose mostly 28.9 µM), usual class: inhibitors; actives 4.3% (n = 120,000); P. falciparum Dd2 growth, SYBR Green, 72 h; active means well fitted inhibition curve with a large enough effect; further: nearly all actives have a fitted effect of over 65% in size
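Readout: SYBR Green fluorescence, 485 nm excitation, 535 nm emission, after ~16 h lysis at 37C. Before that, Dd2-infected red cells (2.5% hematocrit) grew 72 h with compound, 29 uM top final concentration.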
Large screens that a line does not name were inactive. The sample as a whole holds a higher share of hits than the screen did.

Cc1cc(F)ccc1OC1CN(CC2CCCCC2)C1	Pf Dd2 growth 8.91µM
COc1ccccc1C(=O)N1CC(Oc2ccc(F)cc2C)C1	none
CCCCn1c(COc2cccc(OC)c2)nc2ccccc21	none
CC(=O)NC1(C)CCN(c2cccc(C(F)(F)F)c2)CC1	none
COc1ccccc1CN1Cc2[nH]cnc2C[C@H]1c1nc(-c2cccc(C)c2)no1	Pf Dd2 growth 13µM
COc1cccc(CNC(=O)[C@@H]2C[C@@H](O)CN2C2CCN(C(=O)c3ccco3)CC2)c1	none
COc1ccc(OC)c(NC(=O)c2cccn2-c2nnc(N3CCCCC3)s2)c1	none
CC(=O)c1ccc(NC(=O)N[C@H]2C[C@@](O)(C(=O)N[C@H](Cc3ccccc3)C(N)=O)C[C@@H](O)[C@@H]2O)cc1	none
Cc1ccc(-c2cn3c(n2)CO[C@@H](CNCc2ccc(-c4ccccn4)cc2)C3)cc1	Pf Dd2 growth 13µM
Cc1ccc(C)c(C(=O)c2c(N)c(-c3nc(-c4ccc5c(c4)OCO5)cs3)c3ccccn23)c1	Pf Dd2 growth 8.91µM
O=C(Cn1ccn2nc3c(c2c1=O)CCCC3)NCCc1ccccc1	none
CC1=C[C@@H](CN2CCC(C(N)=O)CC2)[C@H](C(C)C)C[C@H]1Cc1nnc(-c2ccccc2F)o1	none
COc1cccc2cc(-c3nnc(-c4ccc(Cl)cc4)o3)c(=O)oc12	none
CN(Cc1ccccc1)C(=O)CSc1c2c(nc3ccc(Cl)cc13)CCCC2	none
COc1ccc(-c2nc(CN3CCC(C(=O)NCCc4ccccc4)CC3)c(C)o2)cc1OC	none
O=C(Nc1ccc(Oc2ccccc2)cc1)O[C@@H]1CO[C@H]2[C@@H]1OC[C@@H]2NC(=S)Nc1cccc2ccccc12	Pf Dd2 growth 12.6µM
COc1ccc(C(=O)NCC2CCOC2)cc1OC1CCN(C(C)C)CC1 (stereo unspecified)	none
CCCc1noc(-c2cn(C3CCN(C(=O)c4ccc(C#N)cc4)CC3)nn2)n1	Pf Dd2 growth 12.6µM
CCc1cc(N2CCC3(CCCN(C)C3=O)C2)nc(N2CCCC2)n1 (stereo unspecified)	none
CN(C)Cc1cn2c(=O)n(C)cc(-c3ccc(F)c(Cl)c3)c2n1	Pf Dd2 growth 2.5µM
CC(C)NC(=O)c1ccc(N2CC3CC(C2)[C@H]2CCCC(=O)N2C3)nc1 (stereo partly specified)	none
CCc1noc(-c2cn(C3CCN(C(=O)c4ccc(C)cc4)CC3)nn2)n1	none
COCCC1(CO)CCCN(CC(=O)NCc2ccccn2)C1 (stereo unspecified)	none
COc1ccc(S(=O)(=O)N(CC(=O)NCCSc2ccc(C)cc2)c2ccc(C)cc2)cc1	none
Cc1cccc(NC(=O)CSC2=Nc3ccccc3C3=NC(CC(=O)NCc4cccs4)C(=O)N23)c1 (stereo unspecified)	Pf Dd2 growth 3.2µM
COc1ccc(NC(=O)N2CCN(Cc3nc4ccc(C)cc4o3)CC2)cc1OC	none
COCCN1CCCCCC(O)c2cc(C(=O)NC3CCC3)ccc21 (stereo unspecified)	none
COc1ccc(-c2cc([C@H]3CN4CC[C@H]3C[C@@H]4CNC(=O)NC(C)C)nc(C)n2)cc1OC	none
COc1cc(CN2CCN(c3ncccc3C#N)CC2CCO)cc(OC)c1 (stereo unspecified)	none
COCCC1(NC(=O)C(C)c2ccccc2)CCN(S(C)(=O)=O)CC1 (stereo unspecified)	none
COc1ccc(Nc2ncc(-c3cccnc3)c3c2OCC3)cc1	none
Cc1noc(-c2nc(-c3ccc(Cl)cc3)no2)n1	none
COc1cc(C2c3c(oc4cc(C)c(C)cc4c3=O)C(=O)N2CCCN2CCOCC2)ccc1O (stereo unspecified)	none
Cc1cnc(CCNC(=O)NCc2ccccc2)n1C1CCC1	none
CCN1c2ccccc2-n2cccc2C12CCN(C(=O)Nc1ccccc1C(F)(F)F)CC2	Pf Dd2 growth 2.8µM
CN(Cc1ccccc1-n1cccn1)C(=O)C1CC(=O)N(C2CCCC2)C1 (stereo unspecified)	none
Cc1csc(NC(=O)[C@@H]2CCC[C@@H](NCc3cccnc3)CN(C)C(=O)C2)n1	none
COC(=O)c1cn([C@H]2CO[C@H]3[C@@H]2OC[C@@H]3NC(=O)c2ccc(N(C)C)cc2)nn1	none
CN(Cc1nc(C2CC2)no1)C(=O)c1cc(Cn2ccc3ccccc32)[nH]n1	none
CC(C)(C)C(=O)N1CCC(c2nnc(Cn3cncn3)n2C2CC2)CC1	none
O=C(CCCc1ccccc1)N1CCCCCC1c1nc(C2CC2)no1 (stereo unspecified)	none
O=C(c1ccc(Cl)cc1)N1CCOC(CN(C(=O)c2ccc(F)cc2)C2CCCC2)C1 (stereo unspecified)	none
O=C(CN1C(=O)NC2(CCCCC2)C1=O)N1CCCCCC1	none
COc1ccccc1C(=O)N1CCCN(C)c2ccccc21	none
COc1ccc(CCC(=O)N2CCC[C@H]2c2nc(-c3ccc(OC)c(OC)c3)no2)cc1	none
Cc1ccc(-c2noc([C@@H]3Cc4nc[nH]c4CN3Cc3ccccc3)n2)cc1	Pf Dd2 growth 10µM
COc1ccc(CNC(=O)Cn2c(C)cc3nc4n(c(=O)c32)CCCC4)cc1	none
COCc1cc(C[C@@H]2C[C@H](NC3CCC3)C2(C)C)no1	none
CCN1CCN(C(=O)c2cc(-c3ccccc3)cn2C)CC1	none
Cc1ccc(C)c(NC(=O)C(C)N(c2ccccc2)S(C)(=O)=O)c1 (stereo unspecified)	none
COc1cccc(Nc2ncc(-c3cccc(N(C)C)c3)c3c2OCC3)c1	none
Nc1c(C(=O)NCc2ccc(Cl)cc2Cl)nnn1Cc1ccc(Br)cc1	none
Cc1ccc(C)c(NS(=O)(=O)c2ccc3c4c(cccc24)C(=O)N3)c1	none
CCCc1noc(-c2cn(C3CCN(C(=O)c4ccc(OC)c(F)c4)CC3)nn2)n1	none
COc1ccc(-c2cc3ccc(O)c(CN4CCCC(C)C4)c3oc2=O)cc1 (stereo unspecified)	Pf Dd2 growth 1µM
O=C(NCc1nnc2ccc(-c3ccccc3)nn12)c1ccc(Cl)s1	none
COc1ccc(CCNC(=O)c2ccc3nccn3c2)cc1	none
CCOc1cccc(CNC(=O)C2CCCCC(=O)N2Cc2cccc(OC)c2)c1 (stereo unspecified)	none
CN(Cc1cccnc1)c1nc2c(c(=O)[nH]1)CCN(Cc1ccc(F)cc1)CC2	none
CC1(C(=O)NCCc2c[nH]c3ccccc23)CCCCC(=O)N1 (stereo unspecified)	none
CN1[C@@H](CCC(=O)N2CCc3ccccc32)CNC(=O)[C@@H]2[C@H]1CCN2Cc1ccc(O)cc1	none
Cc1cc(F)ccc1OC1CN(CC2CC2)C1	none
COc1ccc([S+](=O)([O-])c2nnn3c2nc(NC2CC2)c2ccccc23)cc1	none
Cc1cccc(-n2nc(C)c(CCC(=O)N3CCSCC3)c2Oc2ccccc2C)c1	Pf Dd2 growth 8.91µM
CCOCc1nc(C2CCCN(C(=O)c3ccco3)C2)no1 (stereo unspecified)	none
COc1ccccc1CNC(=O)[C@@H]1CNC[C@H]1COc1cccnc1	none
COc1ccccc1-c1cc(C(=O)N2CCN(c3ncccn3)CC2)c2cnn(C)c2n1	none
COc1ccccc1-c1cc([C@H]2CN3CC[C@H]2C[C@@H]3CNC(=O)c2ccc(C)cc2)n(C)n1	none
COCCc1nncn1C1CCN(C(=O)c2cccc(Br)c2)CC1	none
CN1C(=O)CS(=O)(=O)C12CCN(C(=O)c1ccco1)CC2	none
CC(C)NC(=O)C(NC(=O)c1ccc2c(c1)OCO2)C1CCN(C(=O)c2ccc(F)cc2)CC1 (stereo unspecified)	none
Cc1nc(-c2cccs2)cc([C@H]2CN3CC[C@H]2C[C@@H]3COC(=O)Nc2ccc(C(C)C)cc2)n1	Pf Dd2 growth 7.08µM
